16 molecules from PubChem BioAssay (EPA / NIEHS) can be followed below.

The nature of assay [1]: BSK_CASM3C_SRB: Viability Assessment in the BioMAP Diversity Plus: CASM3C Assay (AID 2283050).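 Further: total protein by SRB staining as cytotoxicity measure in parallel cultures; cells exposed to compound for 24 h.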 The note with it: primary human coronary artery smooth muscle cells.
Read-out in assay [2]: Thrombomodulin, THBD (gene 7056)
Briefly: BSK_CASM3C_Thrombomodulin: BioMAP Diversity Plus: CASM3C Assay for Thrombomodulin Biomarker Activity (AID 2283051).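 Further: thrombomodulin protein level measured by ELISA 24 h after dosing.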 The note with it: primary human coronary artery smooth muscle cells; actives raise or lower the signal.

Read-out in assay [3]: Tissue Factor, F3 (gene 2152)
As to the kind of experiment: BSK_CASM3C_TissueFactor: BioMAP Diversity Plus: CASM3C Assay for Tissue Factor Biomarker Activity (AID 2283052).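 Further: cell surface tissue factor protein level read by ELISA.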 The note with it: primary human coronary artery smooth muscle cells; actives raise or lower the signal.

Read-out in assay [4]: Interferon-gamma inducible Protein 10 (IP10), CXCL10 (gene 3627)
Briefly: BSK_hDFCGF_IP10: BioMAP Diversity Plus: hDFCGF Assay for Interferon-gamma inducible Protein 10 (IP10) Biomarker Activity (AID 2283053). The note with it: primary human foreskin fibroblasts; actives raise or lower the signal. In a few lines: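 ELISA read-out of IP-10 (CXCL10) from primary human skin fibroblasts, 24 h after compound addition. Gain or loss of signal versus DMSO baseline, bidirectional curve fitting.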

Read-out in assay [5]: Urokinase-type plasminogen activator receptor (uPAR), PLAUR (gene 5329)
As to the kind of experiment: BSK_CASM3C_uPAR: BioMAP Diversity Plus: CASM3C Assay for Urokinase-type plasminogen activator receptor (uPAR) Biomarker Activity (AID 2283054).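 Further: cell-surface uPAR protein level quantified by ELISA.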 The note with it: primary human coronary artery smooth muscle cells; actives raise or lower the signal.

Read-out in assay [6]: Vascular cell adhesion molecule 1 (VCAM1), VCAM1 (gene 7412)
As to the kind of experiment: BSK_CASM3C_VCAM1: BioMAP Diversity Plus: CASM3C Assay for Vascular cell adhesion molecule 1 (VCAM1) Biomarker Activity (AID 2283055).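 Further: VCAM-1 protein level quantified by ELISA on the cells.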 The note with it: primary human coronary artery smooth muscle cells; actives raise or lower the signal.

Read-out in assay [7]: Collagen III, COL3A1 (gene 1281)
Briefly: BSK_hDFCGF_CollagenIII: BioMAP Diversity Plus: hDFCGF Assay for Collagen III Biomarker Activity (AID 2283056). The note with it: primary human foreskin fibroblasts; actives raise or lower the signal. The method in brief:
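Human foreskin primary fibroblasts were exposed to test chemicals for 24 h, after which collagen III was quantified by ELISA. Activity was fitted bidirectionally against DMSO as negative control and baseline.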

Read-out in assay [8]: Epidermal growth factor receptor (EGFR), EGFR (gene 1956)
Briefly: BSK_hDFCGF_EGFR: BioMAP Diversity Plus: hDFCGF Assay for Epidermal growth factor receptor (EGFR) Biomarker Activity (AID 2283057). The note with it: primary human foreskin fibroblasts; actives raise or lower the signal. In a few lines: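 ELISA readout of EGFR on human dermal fibroblasts (primary foreskin cells), 24 h post-dosing; bidirectional curve fit vs DMSO baseline, gain or loss of signal scored.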

Read-out in assay [9]: Interleukin-8 (IL8), CXCL8 (gene 3576)
As to the kind of experiment: BSK_hDFCGF_IL8: BioMAP Diversity Plus: hDFCGF Assay for Interleukin-8 (IL8) Biomarker Activity (AID 2283058). The note with it: primary human foreskin fibroblasts; actives raise or lower the signal. In a few lines:
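hDFCGF human dermal fibroblasts; 24 h chemical exposure; IL-8 by ELISA; bidirectional curve fit vs DMSO baseline; gain or loss of signal scored.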

The nature of assay [10]: BSK_hDFCGF_Proliferation: Cell Proliferation Assessment in the BioMAP Diversity Plus: hDFCGF Assay (AID 2283059).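 Further: curves fitted for both rise and fall of signal versus DMSO baseline.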 The note with it: primary human foreskin fibroblasts. In a few lines: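 Primary human foreskin fibroblasts, sub-confluent; […]; 10% TCA fix, 0.1% SRB stain, A560 total protein. Gain/loss fitted bidirectionally vs DMSO control.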

“And” between values parts separate entries of the source, which are not always exact repeats. Equal values may be shown once. Some structures have more than one record in an assay (separate samples or runs), and their calls can disagree. The source made the active and inactive calls. How the source made its calls: active means hit-call score of the fitted dose curve at least 0.9, where 1 is the maximum; inactive means score below 0.9.

Consider `O=C(O)CCC(F)(F)C(F)(F)C(F)(F)F`, for which the outcome in assay [1], in assay [2], in assay [3], in assay [4], in [5] and in assay [6] was inactive. For the same molecule, the result in assay [7], in assay [8], in [9] and in [10] was inactive.
On to `CCN(CCO)S(=O)(=O)C(F)(F)C(F)(F)C(F)(F)C(F)(F)C(F)(F)C(F)(F)C(F)(F)C(F)(F)F`, for which the AC50 in assay [1] was 19.2 µM (active) and 9.12 µM (active); in assay [2] it was 13.4 µM (active) and 10.3 µM (active); in assay [4] it was 35.9 µM (active) and 30 µM (active); in [5] it was 11.1 µM (active) and 30 µM (active); in assay [6] it was 7.11 µM (active) and 8.86 µM (active); in [7], 8.31 µM (active). In addition, the AC50 in [9] was 49.9 µM (active); in assay [10] it was 7.13 µM (active) and 8.13 µM (active). In addition, the outcome in [3], in assay [7], in assay [8] and in assay [9] was inactive.
Turning to `CCOC(C=C(C)CCC=C(C)C)OCC`, the AC50 in assay [1] was 32.1 µM (active); in [3], 28.6 µM (active); in assay [4], 29.8 µM (active); in assay [5] it was 31.4 µM (active); in assay [6], 25.7 µM (active); in assay [7], 29 µM (active). In addition, in [10], the AC50 is 32.2 µM (active). Moreover, the result in assay [2], in assay [8] and in assay [9] was inactive.
With `FC(F)(F)C(F)(F)C(F)(F)CC1CO1` (stereo unspecified), the result in [1], in [2], in assay [3], in assay [4], in assay [5] and in assay [6] was inactive. Also, the outcome in assay [7], in assay [8], in assay [9] and in assay [10] was inactive. Further, in [4], the AC50 was 12.9 µM (active).
With `O=C(Cl)C(F)(F)C(F)(F)C(F)(F)C(F)(F)C(F)(F)C(F)(F)F`, the outcome in assay [1], in assay [2], in assay [3], in assay [4], in assay [5] and in assay [6] was inactive. Moreover, the outcome in [7], in [8], in assay [9] and in assay [10] was inactive. Moreover, in assay [8], the AC50 is 2.04 µM (active).
As for `OCC(O)CC(F)(F)C(F)(F)C(F)(F)C(F)(F)C(F)(F)C(F)(F)C(F)(F)C(F)(F)F` (stereo unspecified), the result in [1], in assay [2], in assay [3], in [4], in [5] and in assay [6] was inactive. Moreover, the result in assay [7], in assay [8], in assay [9] and in assay [10] was inactive.
As for `NC(O)(C(F)(F)F)C(F)(F)F`, the outcome in assay [1], in [2], in [3], in assay [4], in assay [5] and in assay [6] was inactive. The result in [7], in [8], in [9] and in assay [10] was inactive.
In the case of `O=C(O)C(F)(F)C(F)(F)C(F)(F)OC(F)(C(F)(F)F)C(F)(F)F`, the outcome in assay [1], in [2], in assay [3], in assay [4], in assay [5] and in assay [6] was inactive. Besides, the outcome in [7], in assay [8], in assay [9] and in assay [10] was inactive.
Turning to `O=S(=O)(O)CCC(F)(F)C(F)(F)C(F)(F)C(F)(F)F`, the result in [1], in assay [2], in assay [3], in assay [4], in assay [5] and in assay [6] was inactive. Besides, the outcome in assay [7], in [8], in [9] and in [10] was inactive. Besides, the AC50 in assay [7] was 2.04 µM (active).
Regarding `Cc1ccc(S(=O)(=O)C(I)I)cc1`, the AC50 in [1] is 3.42 µM (active); in [3], 1.97 µM (active); in assay [4], 2.71 µM (active); in assay [5] it was 2.92 µM (active); in assay [6], 2.46 µM (active); in [7] it was 6.27 µM (active). Also, the figures for the AC50 in assay [8], in assay [9] and in assay [10] were 3.79 µM (active), 3.51 µM (active) and 0.208 µM (active), respectively. The outcome in [2] was inactive.
In the case of `C=CC(=O)OCC(F)(F)C(F)(F)C(F)(F)C(F)(F)C(F)(F)C(F)(F)C(F)(F)C(F)F`, the outcome in [1], in assay [2], in [3], in [4], in [5] and in [6] was inactive. Also, the result in assay [7], in assay [8] and in assay [9] was inactive. Further, the AC50 in [4] was 28.8 µM (active); in assay [6], 11 µM (active); in assay [10], 18.4 µM (active) and 11.6 µM (active).
For `O=C(c1ccccc1)c1ccc(O)cc1O`, the outcome in assay [1], in assay [2], in assay [4], in assay [5], in assay [6] and in assay [7] was inactive. Further, the result in [8], in [9] and in assay [10] was inactive. Also, the AC50 in assay [3] was 13.6 µM (active).
As to `O=S(=O)(OCC(F)(F)F)C(F)(F)C(F)(F)C(F)(F)C(F)(F)F`, the outcome in [1], in assay [2], in assay [3], in [5], in [6] and in assay [7] was inactive. Further, the result in assay [8], in [9] and in [10] was inactive. The AC50 was 30 µM (active) in [3]; 15.9 µM (active) and 16.4 µM (active) in [4]; 13.2 µM (active) in assay [6].
In the case of `OC(O)C(F)(F)C(F)(F)F`, the outcome in assay [1], in assay [2], in assay [3], in assay [4], in assay [5] and in assay [6] was inactive. Also, the result in [7], in [8], in assay [9] and in assay [10] was inactive.
`OCCCC(F)(F)C(F)(F)C(F)(F)C(F)(F)C(F)(F)C(F)(F)C(F)(F)C(F)(F)F`: the AC50 in assay [1] was 32 µM (active) and 48.6 µM (active); in [2], 7.67 µM (active); in assay [3], 25.4 µM (active); in assay [4], 9.54 µM (active) and 7.81 µM (active); in [5], 46.1 µM (active) and 51.2 µM (active); in assay [6], 37.4 µM (active) and 30 µM (active). Also, the AC50 in [7] is 10.7 µM (active) and 9.75 µM (active); in assay [8], 3.16 µM (active) and 3.2 µM (active); in [9], 15.9 µM (active) and 12 µM (active); in [10], 3.28 µM (active) and 4.77 µM (active). For the same molecule, the outcome in [2] and in [3] was inactive.
With `FC(F)(F)C(F)(F)C(F)(F)C(F)(F)C(F)(F)C(F)(F)CC[Si](Cl)(Cl)Cl`, the outcome in assay [1], in assay [2], in assay [3], in assay [4], in assay [5] and in assay [6] was inactive. Moreover, the outcome in [7], in [8], in assay [9] and in assay [10] was inactive.

As a reminder, the AC50 is the concentration giving half of the maximal activity seen.
